Reference: PubChem BioAssay (NCI)
This is part of a sample that, as a whole, favours compounds with a hit. Of some 83,000 tested, about 20% had one in any assay.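 Cell lines were cultured in 96-well plates, exposed to a single compound concentration, and assessed for percent growth 48 hours later.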 Active and inactive are the calls of the source. How the source made its calls: active means growth percent below 10; inactive means the rest.

Assays:
Experiment in all cases: NCI-60 one-dose screen, 48 h (100 = growth as untreated, 0 = no growth, -100 = all killed)
Settings in all cases: 10 µM unless noted
NCI-H23 lung = system: NCI-H23 lung
NCI-H226 lung = system: NCI-H226 lung
NCI-H322M lung = system: NCI-H322M lung
HOP-62 NSCLC = system: HOP-62 NSCLC
NCI-H460 lung = system: NCI-H460 lung
HOP-92 NSCLC = system: HOP-92 NSCLC
NCI-H522 lung = system: NCI-H522 lung
A549/ATCC NSCLC = system: A549/ATCC NSCLC
786-0 renal = system: 786-0 renal
COLO 205 colon = system: COLO 205 colon

Measured: growth

CCCCOc1nc2c(C)cccc2cc1C1CNC(=O)c2ccccc2N1 (stereo unspecified)
inactive: NCI-H23 lung 80% | NCI-H226 lung 89% | NCI-H322M lung 105% | HOP-62 NSCLC 56.2% | NCI-H460 lung 56.2% | HOP-92 NSCLC 62.6% | NCI-H522 lung 44.8% | A549/ATCC NSCLC 60.1% | 786-0 renal 46.2% | COLO 205 colon 90.8%

Cc1cc(NC(=O)COC(=O)c2sc3cc(F)ccc3c2Cl)no1
inactive: NCI-H23 lung 108% | NCI-H226 lung 101% | NCI-H322M lung 112% | HOP-62 NSCLC 96.2% | NCI-H460 lung 116% | HOP-92 NSCLC 91.8% | NCI-H522 lung 99.3% | A549/ATCC NSCLC 103% | 786-0 renal 101% | COLO 205 colon 104%

O=C(c1c[nH]c2ccccc12)C(Sc1nc2ccccc2c(=O)[nH]1)c1ccccc1 (stereo unspecified)
inactive: NCI-H23 lung 116% | NCI-H226 lung 95.9% | NCI-H322M lung 121% | HOP-62 NSCLC 89.6% | NCI-H460 lung 110% | HOP-92 NSCLC 91.7% | NCI-H522 lung 93.7% | A549/ATCC NSCLC 93.4% | 786-0 renal 104% | COLO 205 colon 96.9%

CCCCCCCCCCC/C=C\C[C@H](O)C/C=C1/C(=O)C=C[C@@H]1C/C=C\CCCC(=O)OC
inactive: NCI-H322M lung 69.8% | A549/ATCC NSCLC 15.6%
active: NCI-H23 lung -25.2% | NCI-H226 lung -45.9% | HOP-62 NSCLC -16.1% | NCI-H460 lung -31.4% | HOP-92 NSCLC -13.6% | NCI-H522 lung -41.9% | 786-0 renal -3.32% | COLO 205 colon -45.9%

O=C(O)C(Cc1ccccc1)N1C(=O)/C(=C/C(Cl)=C/c2ccc([N+](=O)[O-])cc2)SC1=S (stereo unspecified)
active: NCI-H522 lung 0.83% | 786-0 renal -31.6%
inactive: NCI-H23 lung 16.1% | NCI-H226 lung 71.2% | NCI-H322M lung 70.9% | HOP-62 NSCLC 47.7% | NCI-H460 lung 50.1% | HOP-92 NSCLC 20% | A549/ATCC NSCLC 81.2% | COLO 205 colon 17.4%

CC(=O)Oc1cccc(OC(C)=O)c1OC(C)=O
inactive: NCI-H23 lung 111% | NCI-H226 lung 97.8% | NCI-H322M lung 99.7% | HOP-62 NSCLC 92.1% | NCI-H460 lung 110% | HOP-92 NSCLC 106% | NCI-H522 lung 75.2% | A549/ATCC NSCLC 72.6% | 786-0 renal 97.7% | COLO 205 colon 107%

CCCCC(N)(C(=O)O)C1CCCC1 (stereo unspecified)
inactive: NCI-H23 lung 106% | NCI-H226 lung 101% | NCI-H322M lung 101% | HOP-62 NSCLC 112% | NCI-H460 lung 107% | HOP-92 NSCLC 102% | NCI-H522 lung 102% | A549/ATCC NSCLC 94.4% | 786-0 renal 96% | COLO 205 colon 123%

O=C(CCC(=O)OC1CCCC1)OC1CCCC1
inactive: NCI-H23 lung 105% | NCI-H226 lung 96.3% | NCI-H322M lung 97% | HOP-62 NSCLC 109% | NCI-H460 lung 104% | HOP-92 NSCLC 73.1% | NCI-H522 lung 79.8% | A549/ATCC NSCLC 91.4% | 786-0 renal 104% | COLO 205 colon 116%

COc1ccc(OC)c(-c2ccc(-c3ccccc3N)c3[nH]c4ccccc4c23)c1
inactive: NCI-H23 lung 74.5% | NCI-H226 lung 75.2% | NCI-H322M lung 90.1% | HOP-62 NSCLC 80.9% | NCI-H460 lung 92.3% | HOP-92 NSCLC 80.8% | NCI-H522 lung 56.9% | A549/ATCC NSCLC 68.7% | 786-0 renal 83.6% | COLO 205 colon 87.5%

C=C1C(=O)O[C@H]2[C@H]1CC/C(COC(=O)NCCc1ccc(Br)cc1)=C\CC[C@@]1(C)O[C@@H]21
active: NCI-H522 lung -52.1% | 786-0 renal -52.9% | COLO 205 colon -25.3%
inactive: NCI-H23 lung 62.6% | NCI-H226 lung 13.2% | NCI-H322M lung 85.4% | HOP-62 NSCLC 54.6% | NCI-H460 lung 61.2% | HOP-92 NSCLC 33.6% | A549/ATCC NSCLC 77.8%

COc1cc2nc(Cl)nc(NCCO)c2cc1OC
inactive: NCI-H23 lung 108% | NCI-H226 lung 98.2% | NCI-H322M lung 105% | HOP-62 NSCLC 114% | NCI-H460 lung 95.7% | HOP-92 NSCLC 95.6% | NCI-H522 lung 100% | A549/ATCC NSCLC 97.7% | 786-0 renal 111% | COLO 205 colon 125%

O=C(CN1CCOCC1)Nc1ccc(-c2nc3ccccc3s2)cc1
inactive: NCI-H23 lung 99.5% | NCI-H226 lung 95% | NCI-H322M lung 100% | HOP-62 NSCLC 106% | NCI-H460 lung 99.7% | HOP-92 NSCLC 83.3% | NCI-H522 lung 94.5% | A549/ATCC NSCLC 93.8% | 786-0 renal 101% | COLO 205 colon 115%

COc1cc(OC)c(C(=O)/C=C/c2cccc(C#N)c2)c(OC)c1
active: NCI-H23 lung -7.14% | NCI-H226 lung 3.93% | NCI-H322M lung -1.49% | HOP-62 NSCLC -9.93% | NCI-H460 lung 0.36% | HOP-92 NSCLC -5.88% | NCI-H522 lung -25.9% | A549/ATCC NSCLC 2.27% | 786-0 renal 9.74% | COLO 205 colon -6.79%

c1ccc(CCn2nnc3c(Nc4ccc(N5CCOCC5)cc4)ncnc32)cc1
inactive: NCI-H23 lung 102% | NCI-H226 lung 90.2% | NCI-H322M lung 106% | HOP-62 NSCLC 91.1% | NCI-H460 lung 89% | NCI-H522 lung 80.2% | A549/ATCC NSCLC 74.1% | 786-0 renal 87.1% | COLO 205 colon 90.1%
active: HOP-92 NSCLC -2.53%

C=C1C(=O)O[C@H]2[C@H]1CC/C(COC(=O)NCc1cc(OC)c(OC)c(OC)c1)=C\CC[C@@]1(C)O[C@@H]21
inactive: NCI-H23 lung 86.8% | NCI-H226 lung 76.2% | NCI-H322M lung 99.5% | HOP-62 NSCLC 80.4% | NCI-H460 lung 94% | HOP-92 NSCLC 72.4% | A549/ATCC NSCLC 88.1% | 786-0 renal 40.3% | COLO 205 colon 17.6%
active: NCI-H522 lung -42.6%

CCOC(=O)C1=C(C)NC(=O)NC1c1ccc(OCC(=O)N/N=C/c2ccc(Cl)cc2)cc1 (stereo unspecified)
inactive: NCI-H23 lung 105% | NCI-H226 lung 95.8% | NCI-H322M lung 87.5% | HOP-62 NSCLC 89.9% | NCI-H460 lung 101% | HOP-92 NSCLC 90.1% | NCI-H522 lung 81.2% | A549/ATCC NSCLC 77% | 786-0 renal 97.6% | COLO 205 colon 105%

Cc1cc(C)c(NC(=O)c2sc3nc4c(cc3c2N)CN(Cc2ccccc2)CC4)c(C)c1
inactive: NCI-H23 lung 55.2% | NCI-H226 lung 49.5% | NCI-H322M lung 39.3% | HOP-62 NSCLC 33.7% | NCI-H460 lung 10.8% | HOP-92 NSCLC 37.7% | NCI-H522 lung 13.5% | A549/ATCC NSCLC 30.3% | 786-0 renal 39% | COLO 205 colon 12.3%

O=c1cc(C2NCCc3c2[nH]c2ccccc32)c2c(ccc3ccccc32)o1 (stereo unspecified)
inactive: NCI-H23 lung 79.6% | NCI-H226 lung 77% | NCI-H322M lung 62.7% | HOP-62 NSCLC 82.4% | NCI-H460 lung 48.1% | HOP-92 NSCLC 41% | NCI-H522 lung 62.4% | A549/ATCC NSCLC 67.9% | 786-0 renal 59.1% | COLO 205 colon 65.3%

CCCS(=O)(=O)c1nc(NC2CC2)cc(-c2ccc3c(ccn3C3CC(C)(C)NC(C)(C)C3)c2)n1
inactive: NCI-H23 lung 10% | NCI-H322M lung 32.5% | HOP-92 NSCLC 87.6%
active: NCI-H226 lung -63% | HOP-62 NSCLC 7.4% | NCI-H460 lung -74.1% | NCI-H522 lung -64.1% | A549/ATCC NSCLC -61.4% | 786-0 renal -87.3% | COLO 205 colon -48.8%

COc1ccc2c(c1)NC(=O)CN2c1nc(NC2CC2)nc2ccccc12
active: NCI-H460 lung 2.27% | HOP-92 NSCLC 3.22% | NCI-H522 lung -11.9% | COLO 205 colon -18.9%
inactive: NCI-H23 lung 12.4% | NCI-H226 lung 65.7% | NCI-H322M lung 40.7% | HOP-62 NSCLC 31.7% | A549/ATCC NSCLC 20.8% | 786-0 renal 19.6%

CSc1nc(-c2cc3ccccc3o2)cc(-c2ccc(Cl)cc2)c1C#N
inactive: NCI-H23 lung 44.8% | NCI-H226 lung 39.1% | NCI-H322M lung 82.2% | HOP-62 NSCLC 69.8% | NCI-H460 lung 24% | HOP-92 NSCLC 10.3% | NCI-H522 lung 25.6% | A549/ATCC NSCLC 32% | 786-0 renal 90.3% | COLO 205 colon 42.7%

COc1cc(-c2csc(NC(=O)c3cc(C(F)(F)F)cc(C(F)(F)F)c3)n2)cc(OC)c1OC
inactive: NCI-H226 lung 23.6% | NCI-H322M lung 32.7% | HOP-62 NSCLC 46.4% | NCI-H460 lung 13.8% | A549/ATCC NSCLC 26.3% | 786-0 renal 41.6% | COLO 205 colon 37.7%
active: NCI-H23 lung -10.2% | HOP-92 NSCLC -10.6% | NCI-H522 lung 3.92%

O=C(Cc1c(F)cccc1Cl)Nc1ccc(S(=O)(=O)Nc2ncccn2)cc1
inactive: NCI-H23 lung 97.6% | NCI-H226 lung 99.4% | NCI-H322M lung 116% | HOP-62 NSCLC 96.2% | NCI-H460 lung 114% | HOP-92 NSCLC 91.1% | NCI-H522 lung 104% | A549/ATCC NSCLC 110% | 786-0 renal 103% | COLO 205 colon 105%

Nc1cc2c(cc1N)-c1cc(N)c(N)cc1C2
inactive: NCI-H23 lung 95% | NCI-H226 lung 98% | NCI-H322M lung 102% | HOP-62 NSCLC 95.5% | NCI-H460 lung 105% | HOP-92 NSCLC 86.7% | NCI-H522 lung 88.3% | A549/ATCC NSCLC 97.9% | 786-0 renal 100% | COLO 205 colon 116%

c1ccc2nc(-c3ccc4ccccc4n3)ccc2c1
inactive: NCI-H23 lung 88.5% | NCI-H226 lung 85.9% | NCI-H322M lung 95.8% | HOP-62 NSCLC 82.8% | NCI-H460 lung 103% | HOP-92 NSCLC 83% | NCI-H522 lung 70% | A549/ATCC NSCLC 102% | COLO 205 colon 106%

Cc1cc(Nc2nc(-c3ccc(F)cc3)nc3ccccc23)n[nH]1
inactive: NCI-H23 lung 57.3% | NCI-H226 lung 58.6% | NCI-H322M lung 65.5% | HOP-62 NSCLC 78.6% | NCI-H460 lung 35.6% | HOP-92 NSCLC 30.5% | NCI-H522 lung 27.7% | 786-0 renal 56.9% | COLO 205 colon 40.3%

Oc1ccc(N=Cc2ccccc2)cc1
inactive: NCI-H23 lung 88.5% | NCI-H226 lung 111% | NCI-H322M lung 103% | HOP-62 NSCLC 115% | NCI-H460 lung 102% | HOP-92 NSCLC 51.9% | NCI-H522 lung 67.7% | A549/ATCC NSCLC 103% | COLO 205 colon 113%

Cc1ccc(S(=O)(=O)OCC(=O)Nc2ccc(C(=O)O)c(O)c2)cc1
active: HOP-92 NSCLC -60.6%
inactive: NCI-H23 lung 131% | NCI-H226 lung 126% | NCI-H322M lung 104% | HOP-62 NSCLC 100% | NCI-H460 lung 103% | NCI-H522 lung 93.8% | 786-0 renal 108% | COLO 205 colon 131%
